# Results from PubChem BioAssay.
# Unmarked numbers belong to inactive results. Records with an inconclusive call do not appear. For part of these data: Measured potencies and affinities stand elsewhere. Active and inactive are the calls of the source. Unless noted, the rule behind the calls is not given here.
# Assays:
# [1] = antimalarial activity against Dd2 strain (AID 2302;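 active = growth inhibition above 50% at the single 2 µM test dose, taken to imply half-maximal potency below 2 µM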;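 note: 0% = DMSO untreated growth and 100% = chloroquine plus artemisinin killed control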); conditions: P. falciparum Dd2 in RBCs, LDH growth readout, 72 h; at 2 µM; stronger effect = higher value
# [2] = HepG2 cytotoxicity, primary screen, cytotoxicity control for P. falciparum antimalarial project, cell-based, ATP luminescence (AID 2303;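 active = inhibition above 50%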;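 note: 0% = DMSO wells and 100% = digitonin-killed cells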); conditions: HepG2 viability, 24-48 h, at 10 µM, stronger effect = higher value
# [3] = target: L-lactate dehydrogenase (Plasmodium falciparum (isolate CDC / Honduras)) (UniProt Q27743); assay: PfLDH activity inhibition – cell lysate, 3D7 strain, counter-screen for P. falciparum growth inhibition project (AID 2304);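 note: 0% = vehicle and 100% = reference inhibitor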; conditions: P. falciparum 3D7 crude extract, LDH APAD/NBT absorbance; at 2 µM; stronger effect = higher value
# Chain of L-lactate dehydrogenase (Plasmodium falciparum (isolate CDC / Honduras)) (Q27743 whole entry, looked up): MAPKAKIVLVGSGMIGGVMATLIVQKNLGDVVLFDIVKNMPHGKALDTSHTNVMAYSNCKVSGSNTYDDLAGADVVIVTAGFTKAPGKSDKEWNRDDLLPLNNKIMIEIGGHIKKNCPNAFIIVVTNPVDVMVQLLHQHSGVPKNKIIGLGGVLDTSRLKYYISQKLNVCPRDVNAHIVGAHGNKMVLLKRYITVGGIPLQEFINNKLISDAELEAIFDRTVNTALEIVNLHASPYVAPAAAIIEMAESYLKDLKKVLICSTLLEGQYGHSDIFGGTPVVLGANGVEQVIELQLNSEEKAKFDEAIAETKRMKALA
# [4] = inhibition of 3D7 malaria parasite growth – strain 3D7 (AID 2306);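 note: 0% = DMSO wells and 100% = chloroquine plus artemisinin control wells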; conditions: P. falciparum 3D7 erythrocytic growth, LDH absorbance, 72 h; at 2 µM; stronger effect = higher value
# [5] = target: Protein kinase 7 (PK7), Plasmodium falciparum 3D7 (PF3D7_0213400) (UniProt Q7YTF7); assay: inhibition of Plasmodium PK7 catalytic activity – biochemical, TCAMS antimalarial set, Kinase-Glo luminescence (AID 1159587); conditions: recombinant PfPK7, Kinase-Glo ATP depletion luminescence
# Chain of Protein kinase 7 (PK7), Plasmodium falciparum 3D7 (PF3D7_0213400) (Q7YTF7 1-343): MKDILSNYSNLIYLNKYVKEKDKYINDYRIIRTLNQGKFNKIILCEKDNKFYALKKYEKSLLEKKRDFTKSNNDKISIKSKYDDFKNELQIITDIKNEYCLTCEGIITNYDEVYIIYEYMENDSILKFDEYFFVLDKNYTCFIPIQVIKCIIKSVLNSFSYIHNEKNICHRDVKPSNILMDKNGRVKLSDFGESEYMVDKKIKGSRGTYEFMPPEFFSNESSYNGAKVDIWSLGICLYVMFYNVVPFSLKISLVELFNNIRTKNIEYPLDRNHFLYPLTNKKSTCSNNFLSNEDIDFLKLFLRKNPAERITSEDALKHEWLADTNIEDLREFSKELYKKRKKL
# [6] = target: Calcium-dependent protein kinase 4 (Plasmodium falciparum (isolate 3D7)) (UniProt Q8IBS5); assay: PfCDPK4 kinase inhibitors, biochemical, TCAMS library (AID 1159588; cut-off not given, nearly all actives have IC50 up to about 0.91 µM); conditions: recombinant PfCDPK4, Kinase-Glo ATP depletion luminescence
# Chain of Calcium-dependent protein kinase 4 (Plasmodium falciparum (isolate 3D7)) (Q8IBS5 whole entry, looked up): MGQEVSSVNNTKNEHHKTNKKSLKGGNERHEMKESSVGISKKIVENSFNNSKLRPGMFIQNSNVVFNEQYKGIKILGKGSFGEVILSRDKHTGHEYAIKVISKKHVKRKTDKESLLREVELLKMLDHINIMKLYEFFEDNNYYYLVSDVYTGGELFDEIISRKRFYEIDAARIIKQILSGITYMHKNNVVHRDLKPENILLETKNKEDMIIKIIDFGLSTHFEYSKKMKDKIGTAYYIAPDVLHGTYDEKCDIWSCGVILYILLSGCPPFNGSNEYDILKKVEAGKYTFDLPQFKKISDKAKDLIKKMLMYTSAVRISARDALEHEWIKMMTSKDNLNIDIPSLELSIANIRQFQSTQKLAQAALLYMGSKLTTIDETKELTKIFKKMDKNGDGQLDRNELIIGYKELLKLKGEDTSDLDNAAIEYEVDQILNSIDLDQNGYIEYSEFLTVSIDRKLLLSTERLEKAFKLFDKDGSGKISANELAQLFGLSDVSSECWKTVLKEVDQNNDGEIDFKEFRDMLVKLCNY
# [7] = test system: Aerobactin synthetase IucA (Klebsiella pneumoniae); assay: IucA aerobactin synthetase inhibitors, biochemical, Tocris library, absorbance (AID 1345561); conditions: purified IucA enzyme assay, absorbance (OD) read-out; stronger effect = lower value;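 tested at 8 µM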;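 note: 100% = enzyme without compound and 0% = no enzyme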
# [8] = inhibitors of Cryptococcus chitosan production, flow cytometry, Cibacron Brilliant Red staining (AID 1347148); conditions: Cryptococcus neoformans chitosan, stronger effect = lower value; at 99.1 µM unless noted;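 note: compound exposure lasted three days at 37 degrees C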
# [9] = target: Tyrosine-protein kinase ABL1 (Homo sapiens) (UniProt P00519); assay: PubChem AID 493040; conditions: kinase panel binding, pKi
# Chain of Tyrosine-protein kinase ABL1 (Homo sapiens) (P00519 whole entry, looked up): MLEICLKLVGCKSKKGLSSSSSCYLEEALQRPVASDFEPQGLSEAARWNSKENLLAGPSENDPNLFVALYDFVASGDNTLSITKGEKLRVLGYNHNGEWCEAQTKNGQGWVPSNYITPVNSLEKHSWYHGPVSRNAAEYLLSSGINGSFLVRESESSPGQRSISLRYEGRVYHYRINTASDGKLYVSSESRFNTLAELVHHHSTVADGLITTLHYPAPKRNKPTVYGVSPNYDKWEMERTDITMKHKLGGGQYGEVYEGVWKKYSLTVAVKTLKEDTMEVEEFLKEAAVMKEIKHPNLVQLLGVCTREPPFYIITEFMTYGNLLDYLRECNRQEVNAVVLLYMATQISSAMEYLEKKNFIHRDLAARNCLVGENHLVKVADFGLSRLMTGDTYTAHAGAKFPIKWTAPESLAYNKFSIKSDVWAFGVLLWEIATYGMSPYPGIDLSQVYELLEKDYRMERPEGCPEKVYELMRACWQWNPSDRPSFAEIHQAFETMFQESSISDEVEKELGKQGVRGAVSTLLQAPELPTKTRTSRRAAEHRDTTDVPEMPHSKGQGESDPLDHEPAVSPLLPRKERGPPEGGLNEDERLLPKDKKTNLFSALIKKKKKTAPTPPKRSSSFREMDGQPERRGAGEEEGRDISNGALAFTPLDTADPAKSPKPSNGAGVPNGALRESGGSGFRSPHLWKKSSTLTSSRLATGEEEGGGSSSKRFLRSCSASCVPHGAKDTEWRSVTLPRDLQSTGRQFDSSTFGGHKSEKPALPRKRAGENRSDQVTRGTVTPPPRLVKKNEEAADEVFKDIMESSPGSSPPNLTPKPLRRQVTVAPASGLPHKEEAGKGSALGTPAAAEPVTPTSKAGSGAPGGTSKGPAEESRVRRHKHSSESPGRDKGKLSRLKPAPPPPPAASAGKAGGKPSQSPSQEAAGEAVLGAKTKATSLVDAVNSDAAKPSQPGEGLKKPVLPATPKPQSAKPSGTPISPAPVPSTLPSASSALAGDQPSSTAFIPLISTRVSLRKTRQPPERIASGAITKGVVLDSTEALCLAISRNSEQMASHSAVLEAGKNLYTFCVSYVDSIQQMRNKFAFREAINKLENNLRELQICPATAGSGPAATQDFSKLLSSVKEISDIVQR
# [10] = growth inhibition of DIPG glioma cells, dose response, cell-based, SU-DIPG-XIII, MIPE5.0, CellTiter-Glo, qHTS (AID 1347064; cut-off not given, nearly all actives have AC50 up to about 23 µM;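 for AC50: cells exposed to compound for 48 hours before the viability read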); conditions: SU-DIPG-XIII viability, CellTiter-Glo ATP luminescence
# [11] = target: Calcium-dependent protein kinase 1 (Plasmodium falciparum (isolate 3D7)) (UniProt P62344); assay: PfCDPK1 kinase inhibitors, biochemical, TCAMS library (AID 1159585; cut-off not given, nearly all actives have IC50 up to about 0.98 µM;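 note: inhibitors leave more ATP so luminescence rises with inhibition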); conditions: recombinant PfCDPK1, Kinase-Glo ATP depletion luminescence
# Chain of Calcium-dependent protein kinase 1 (Plasmodium falciparum (isolate 3D7)) (P62344 whole entry, looked up): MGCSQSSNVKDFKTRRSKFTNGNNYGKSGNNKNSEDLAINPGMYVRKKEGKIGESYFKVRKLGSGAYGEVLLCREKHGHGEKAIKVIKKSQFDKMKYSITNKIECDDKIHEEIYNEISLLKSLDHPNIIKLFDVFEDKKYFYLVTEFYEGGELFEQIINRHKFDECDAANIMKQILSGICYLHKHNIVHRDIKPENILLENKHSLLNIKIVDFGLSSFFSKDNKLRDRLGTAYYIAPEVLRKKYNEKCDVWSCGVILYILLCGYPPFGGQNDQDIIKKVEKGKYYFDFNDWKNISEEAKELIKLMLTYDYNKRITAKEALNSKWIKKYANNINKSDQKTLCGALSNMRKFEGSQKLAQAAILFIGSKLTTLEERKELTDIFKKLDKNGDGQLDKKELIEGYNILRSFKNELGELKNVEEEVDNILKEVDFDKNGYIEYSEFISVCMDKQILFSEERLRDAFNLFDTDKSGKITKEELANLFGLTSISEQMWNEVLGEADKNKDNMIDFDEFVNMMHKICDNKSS
# [12] = target: Plasmodium falciparum protein kinase 6 (PK6, PF3D7_1337100) (UniProt Q8IDW1); assay: PfPK6 kinase inhibitors, biochemical, TCAMS library (AID 1159586); conditions: recombinant PfPK6, Kinase-Glo ATP depletion luminescence
# Chain of Plasmodium falciparum protein kinase 6 (PK6, PF3D7_1337100) (Q8IDW1 1-305): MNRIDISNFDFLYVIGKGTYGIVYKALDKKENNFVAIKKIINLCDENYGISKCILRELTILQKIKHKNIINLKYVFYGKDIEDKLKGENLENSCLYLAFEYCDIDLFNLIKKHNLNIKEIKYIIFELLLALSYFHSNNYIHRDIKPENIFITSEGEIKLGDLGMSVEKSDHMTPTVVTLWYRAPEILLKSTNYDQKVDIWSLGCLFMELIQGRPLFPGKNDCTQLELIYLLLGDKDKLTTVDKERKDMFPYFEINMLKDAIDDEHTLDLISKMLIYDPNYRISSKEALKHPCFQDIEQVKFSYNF
# [13] = circadian clock period modulators, cell-based, LOPAC library, luminescence reporter (AID 2774); conditions: circadian reporter cells, at 7 µM, actives lie on both sides;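 note: values are relative to mean of DMSO wells on each plate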
# [14] = test system: Hepatitis C virus NS3 helicase; assay: HCV NS3 helicase inhibitors, primary screen, biochemical, fluorescence polarization, LOPAC1280 library (AID 687035; in the data active = inhibition above about 37%); conditions: Purified HCV NS3 helicase, Cy5-dT15 ssDNA binding fluorescence polarization; stronger effect = higher value; concentration not given here
# [15] = Cy5 fluorescence quenching or enhancement artefacts, artefact control for HCV NS3 helicase inhibitor project, biochemical, LOPAC1280 (AID 687037); conditions: Cy5-DNA-NS3h complex fluorescence interference counterscreen
# [16] = phospholipid biosynthesis inhibitors in animal cells, primary screen, cell-based, LOPAC library, screen 4 (AID 1347384); conditions: phospholipid biosynthesis inhibition screen, at 10 µM
# [17] = hESC survival regulators, cell-based (AID 493140); conditions: human embryonic stem cell survival screen; stronger effect = higher value;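 note: cells exposed to compounds for four days before counting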
smiles,measurement,setting,value
Nc1ncnc2occ(-c3ccc(NC(=O)Nc4cc(C(F)(F)F)ccc4F)cc3)c12,growth inhibition,[1],99% (active)
same,inhibition,[2],57% (active)
same,inhibition,[3],-1%
same,growth inhibition,[4],99% (active)
same,outcome,[5],inactive
same,outcome,[6],inactive
Fc1ccc(-c2nc3n(c2-c2ccncc2)CCS3)cc1,remaining activity,[7],117%
NC(=O)c1ccc(-c2nc(-c3ccc4c(c3)OCO4)c(-c3ccccn3)[nH]2)cc1,remaining activity,[7],110%
same,fold fluorescence,[8],18.6 [at 130.1 µM]
same,outcome,[9],inactive
Cn1c(=O)c(Oc2ccc(F)cc2F)cc2cnc(NC3CCOCC3)nc21,outcome,[10],inactive
Cc1ccc(O)cc1Nc1ccnc2cc(-c3ccccn3)ccc12,growth inhibition,[1],98% (active)
same,inhibition,[2],6%
same,inhibition,[3],-2%
same,growth inhibition,[4],97% (active)
same,outcome,[11],inactive
same,outcome,[12],inactive
same,outcome,[5],inactive
same,outcome,[6],inactive
COc1ccc(-c2oc3ncnc(N)c3c2-c2ccc(NC(=O)Nc3cc(C(F)(F)F)ccc3F)cc2)cc1,AC50,[10],3.72 µM (active)
Cn1cc(/C=C2\C(=O)Nc3cccnc32)c2ccccc21,AC50,[10],8.33 µM (active)
CN(C)c1cc2c(Nc3ccc4nc(Cc5ccccc5)[nH]c4c3)ncnc2cn1,growth inhibition,[1],29%
same,inhibition,[2],11%
same,inhibition,[3],0%
same,growth inhibition,[4],85% (active)
same,outcome,[11],inactive
same,outcome,[12],inactive
same,outcome,[5],inactive
same,outcome,[6],inactive
CN(C)c1cc2c(Nc3ccc4c(cnn4Cc4ccccc4)c3)ncnc2cn1,period change,[13],0.33 h
same,inhibition,[14],-1%
same,fluorescence ratio (interference),[15],1
same,outcome,[16],inactive
Cn1cc(C2=C(c3cn(CCCSC(=N)N)c4ccccc34)C(=O)NC2=O)c2ccccc21,survival,[17],72.7
same,remaining activity,[7],106%
same,fold fluorescence,[8],10.1 [at 109.3 µM]
